Compounds without any hit were thinned out: in the full panel of roughly 83,000, 20% have a hit.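 Assay: single dose, 48 h. Readout: percent growth (0 = no net growth; negative = cell death). Active: <10.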 Values without a mark were called inactive. Calls of active or inactive are those of the source.
What was measured:
Assay in all cases: NCI-60 one-dose screen, 48 h (100 = growth as untreated, 0 = no growth, -100 = all killed)
Conditions in all cases: 10 µM unless noted
[1] = system: SR leukemia
[2] = system: RPMI-8226 leukemia
[3] = system: OVCAR-8 ovarian
[4] = system: OVCAR-5 ovarian
[5] = system: OVCAR-4 ovarian
[6] = system: SK-OV-3 ovarian
[7] = system: IGROV1 ovarian
[8] = system: OVCAR-3 ovarian
[9] = system: HS 578T breast
[10] = system: NCI/ADR-RES ovarian

SMILES | growth [1] | growth [2] | growth [3] | growth [4] | growth [5] | growth [6] | growth [7] | growth [8] | growth [9] | growth [10]
CC[C@]12C=CCN3CC[C@@]4(c5cc(NC(=O)COc6cc(O)c7c(=O)cc(-c8ccccc8)oc7c6)c(OC)cc5N(C)[C@H]4[C@@](O)(C(=O)OC)[C@@H]1OC(C)=O)[C@@H]32 | -30.7% (active) | -31.6% (active) | -17.7% (active) | -86% (active) | -66.9% (active) | -86.1% (active) | -77.7% (active) | -86.2% (active) | 2.1% (active) | -49.9% (active)
Nc1nc(Nc2ccccc2SSc2ccccc2Nc2nc(N)nc(-c3cccc(Br)c3)n2)nc(-c2cccc(Br)c2)n1 | -44% (active) | 59.6% | 68.4% | 95.5% | 73% | 131% | 54.9% | 100% | 74.3% | 21.3%
O=C(NNc1nc2cc(F)cc(F)c2n2cccc12)c1cnccn1 | 8.81% (active) | 18.3% | 12.7% | 33.1% | 16.2% | 4.18% (active) | 15% | 30.2% | 64.4% | 3.06% (active)
CCc1cccc(NC(=O)CNc2cc(S(=O)(=O)N(C)C)cc(C)c2C)c1 | 83.8% | 65.7% | 97.7% | 84.1% | 56.3% | 107% | 74% | 112% | 97.2% | 100%
N#Cc1cnc2ccc(-c3cnc4[nH]ncc4c3)cc2c1N1CCc2cc(F)c(Cl)cc21 | 8.41% (active) | -1.79% (active) | 19.2% | 19.5% | 15.3% | 4.24% (active) | -31% (active) | -5.18% (active) | -42% (active) | 8.51% (active)
NS(=O)(=O)c1ccc(Nc2nc(Nc3ccccc3)nc3nnc(SCC(=O)NC4CCCCC4)n23)cc1 | 97.7% | 105% | 99.8% | 105% | 108% | 105% | 95.5% | 119% | 102% | 112%
COc1ccc(-c2nn(-c3ccc(S(C)(=O)=O)cc3)cc2/C=N/O)cc1 | 107% | 102% | 101% | 101% | 113% | 108% | 106% | 122% | 108% | 107%
Cc1ccc(-c2cc3nc(C(Cl)Cl)nc(-c4cccs4)n3n2)cc1 | 108% | 51.9% | 77.5% | 72.4% | 71% | 86.4% | 61.7% | 20.3% | 91% | 58.3%
O=C1CCCc2nc(Nc3ccc(S(=O)(=O)Nc4ccc([N+](=O)[O-])cc4)cc3)ncc21 | 105% | 100% | 106% | 111% | 107% | 109% | 98% | 98.9% | 98.4% | 105%
NC(N)=Nc1ccc(Oc2cccc(Nc3ccc(Cl)cc3)c2)cn1 | -57.8% (active) | -41.8% (active) | 29.4% | 48.3% | 20.2% | 53.2% | 14.4% | -14.3% (active) | 34.1% | 56.5%
COc1ccc(/C=C(\C#N)C(=O)N2c3ccccc3Sc3ccc(SC)cc32)cc1F | 121% | 95.6% | 91.4% | 86.5% | 75.4% | 100% | 91.1% | 93.4% | 85% | 92.7%
Cc1ccc(-c2cc3nc(C(Cl)Cl)nc(C)n3n2)cc1 | 113% | 94.6% | 102% | 104% | 118% | 84.2% | 72.2% | 104% | 107% | 110%
CCCn1cnc2c(c1=N)C(c1ccc(F)cc1)c1sc3c(CC)cccc3c1O2 (stereo not given) | 1.23% (active) | 4.79% (active) | 26.2% | 23.3% | 26.6% | 40.3% | 10.2% | -10.2% (active) | 16.5% | -13.9% (active)
O=S(=O)(Nc1cccc2ccccc12)c1ccc(-c2cnc(C3CC3)o2)cc1 | 21.2% | 14.4% | 28.5% | 42.6% | 64.1% | 71.3% | 23.4% | 7.12% (active) | 39.1% | 7.22% (active)
Cn1ccnc1C(=O)/C=C/c1ccc(CNC(=O)c2ccc(S(F)(F)(F)(F)F)cc2)cc1 | 4.16% (active) | -10.9% (active) | 26.4% | 22.4% | 35.6% | 66.8% | 16.7% | 16.8% | 23% | 12.2%
COc1c(N2CC3CCCNC3C2)c(F)cc2c(=O)c(C(=O)N/N=C/c3ccccc3)cn(C3CC3)c12 (stereo not given) | 8.2% (active) | 73.1% | 99.9% | 107% | 93.1% | 111% | 99.6% | 102% | 97.7% | 104%
COc1ccc(Cn2cc3c(c2-c2cc(OC)c(OC)c(OC)c2)CCc2c(CN4CCCC4)noc2-3)cc1 | 29% | 21% | 42.5% | 27.9% | 55.2% | 41% | 29.9% | -16% (active) | 10.3% | 9.19% (active)
COC(=O)C1(C)CCC[C@]2(C)[C@H]3C[C@H]4C(C(C)C)=C[C@]3(CC[C@@H]12)[C@H]1[C@@H]4[C@@H](OC(=O)c2ccco2)CC[C@@H]1OC(=O)c1ccco1 (stereo not given in full) | 93.4% | 99.5% | 100% | 107% | 103% | 115% | 99.4% | 123% | 110% | 107%
C=C(C)[C@@H]1CC[C@]2(COP(=O)(OCC)OCC)CC[C@]3(C)[C@H](CC[C@@H]4[C@@]5(C)CCCNC(C)(C)[C@@H]5CC[C@]43C)[C@@H]12 | -51.4% (active) | -46.6% (active) | 55.4% | 58.6% | 23.5% | 103% | 6.74% (active) | 54% | 52.9% | 27.6%
Cc1noc(C)c1CSc1nc2ccccc2n1-c1ccccc1 | 69.7% | 95.8% | 102% | 89% | 69.1% | 116% | 77% | 114% | 102% | 97.3%
CS(=O)(=O)Nc1cc(-c2ccc3ncc(C#N)c(N[C@H](CO)c4ccccc4)c3c2)cnc1Cl | 20.7% | 64.2% | 56.2% | 74.1% | 54% | 81.1% | 3.75% (active) | 24% | 13.7% | 97.8%
Nc1nc(Nc2ccccc2SSc2ccccc2Nc2nc(N)nc(-c3ccccc3)n2)nc(-c2ccccc2)n1 | -47% (active) | 11.2% | 73.9% | 107% | 63% | 130% | 52.2% | 90.3% | 84.3% | 14.9%
Oc1cccc2ccc(-c3nnc(SCc4ccc(O)c5ncccc45)n3-c3ccccc3)nc12 | 31.2% | 15.6% | 6.56% (active) | 47.8% | 16.8% | 12.1% | 11.2% | 28.3% | 18.5% | 7.68% (active)
NS(=O)(=O)c1ccc(Nc2nc(N/N=C/c3c[nH]c4ccccc34)nc(Nc3ccccc3)n2)cc1 | 12.1% | -5.69% (active) | 37.8% | 87.8% | 59.7% | 90.8% | 33.9% | 26.7% | 42.2% | 93.5%
COC(=O)C(Cc1ccccc1)Nc1nc(NC(Cc2ccccc2)C(=O)OC)nc(N2CCOCC2)n1 (stereo not given) | 100% | 98.5% | 99.6% | 106% | 107% | 103% | 98.6% | 111% | 101% | 111%
N#Cc1cccc(/C(N)=N/C(N)=N/c2nc3ccccc3s2)c1 | 26.2% | 8.74% (active) | 35% | 62.3% | 91.7% | 41.6% | 36.6% | 20.6% | 23% | 14.3%

— PubChem BioAssay (NCI)
